Data on six molecules can be found in PubChem BioAssay AID2117 (The Scripps Research Institute Molecular Screening Center, 2009).

Active and inactive are the calls of the source. No rule for the calls is given here.

The assay deals with VP16. Description: LXR, FXR and VP16 reporter activity, cell-based, luciferase reporter, ROR modulator project, late-stage follow-up (AID 2117). The settings on record: cell-based luciferase reporter panel, at 10 µM; fold change: max fold change; inhibition: stronger effect = higher value. For orientation: Reporter assays use an easily measured gene product as a stand-in for the process of interest.
As for `O=S(=O)(Nc1ccc(C(O)(C(F)(F)F)C(F)(F)F)cc1)c1cccc2ccccc12`, the fold change worked out at 0.95 and the inhibition (in general, the relative decrease from the control value, in per cent) was 5% (inactive).
As to `CC(C)(C)c1ccc(S(=O)(=O)Nc2ccc(C(O)(C(F)(F)F)C(F)(F)F)cc2)cc1`, the fold change was found to be 0.9 and the inhibition was 10% (inactive).
As for `COC(=O)c1sccc1S(=O)(=O)Nc1ccc(C(O)(C(F)(F)F)C(F)(F)F)cc1`, the fold change amounted to 0.94 and the inhibition was found to be 6%.
For `O=S(=O)(Nc1ccc(C(O)(C(F)(F)F)C(F)(F)F)cc1)c1cccc2cccnc12`, in that order: 1.03 and 0% (inactive).
For `COc1cccc(S(=O)(=O)Nc2ccc(C(O)(C(F)(F)F)C(F)(F)F)cc2)c1`, in that order: 0.91 and 9% (inactive).
For `O=S(=O)(Nc1ccc(C(O)(C(F)(F)F)C(F)(F)F)cc1)c1ccc(Cl)c2nonc12`, in that order: 0.61 and 39% (inactive).
